Our source for the growth values is PubChem BioAssay (NCI).

Holding throughout (assay): NCI-60 one-dose screen, 48 h (100 = growth as untreated, 0 = no growth, -100 = all killed)
One assay deals with HT29 colon. The following applies: 10 µM unless noted.
Another assay relates to SNB-75 CNS. The conditions noted are these: 10 µM unless noted.
The test system of another assay is SNB-19 CNS. The following applies: 10 µM unless noted.
A further assay has as its system U251 CNS. The conditions noted are these: 10 µM unless noted.
The test system of a further assay is PC-3 prostate. The conditions noted are these: 10 µM unless noted.
The next assay has as its system SK-MEL-5 melanoma. The conditions noted are these: 10 µM unless noted.
The next assay concerns UACC-62 melanoma. The following applies: 10 µM unless noted.
The next assay concerns SK-MEL-28 melanoma. The conditions noted are these: 10 µM.
In the next assay the test system is SK-MEL-2 melanoma. The following applies: 10 µM unless noted.
For another assay, the system named is SN12C renal. The conditions noted are these: 10 µM unless noted.
Another assay deals with UO-31 renal. The conditions noted are these: 10 µM unless noted.
A further assay concerns TK-10 renal. The conditions noted are these: 10 µM unless noted.
For a further assay, the system named is ACHN renal. The conditions noted are these: 10 µM unless noted.
The next assay relates to CAKI-1 renal. The following applies: 10 µM unless noted.
Another assay relates to A498 renal. The conditions noted are these: 10 µM unless noted.
A further assay relates to CCRF-CEM leukemia. The conditions noted are these: 10 µM unless noted.
The test system of another assay is MOLT-4 leukemia. The conditions noted are these: 10 µM unless noted.
Another assay relates to SR leukemia. The conditions noted are these: 10 µM unless noted.
The test system of a further assay is LOX IMVI melanoma. The conditions noted are these: 10 µM unless noted.
The next assay concerns EKVX NSCLC. The following applies: 10 µM unless noted.

Compounds without any hit were thinned out: in the full panel of roughly 83,000, 20% have a hit.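 Assay: single dose, 48 h. Readout: percent growth (0 = no net growth; negative = cell death). Active: <10.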 Values without a mark were called inactive. Activity calls are given as the source filed them.

For the molecule `CCOc1ccc(Nc2ccnc3cc(Cl)ccc23)cc1`, the growth in the assay on HT29 colon is 1.61% (active); in the assay with SNB-75 CNS it was 1.25% (active); in the assay with SNB-19 CNS, 16%; in the assay with U251 CNS it was 4.87% (active); with PC-3 prostate, 4.74% (active); with SK-MEL-5 melanoma it was -12.5% (active). The growth is 21.9% in the assay on UACC-62 melanoma; 31.1% with SK-MEL-28 melanoma; -40.5% (active) in the assay on SK-MEL-2 melanoma; 7.43% (active) in the assay with SN12C renal; -12.8% (active) with UO-31 renal; 7.11% (active) in the assay on TK-10 renal. For the same molecule, the growth in the assay on ACHN renal is 10.9%; in the assay on CAKI-1 renal it was 2.27% (active); in the assay with A498 renal, -19.5% (active); with CCRF-CEM leukemia, 3.77% (active); in the assay on MOLT-4 leukemia, 4.04% (active); with SR leukemia, 0.437% (active).

As for `NCCNc1nc2ccc(F)cc2c2c(=O)c3cc(F)ccc3sc12`, the growth with HT29 colon is -39.5% (active); in the assay on SNB-75 CNS, 39.9%; in the assay with SNB-19 CNS, 64.6%; with U251 CNS it was 24.1%; in the assay with PC-3 prostate, 45%; with UACC-62 melanoma it was 84.2%. The growth in the assay with LOX IMVI melanoma is -90.8% (active); with SK-MEL-28 melanoma, 91%; with SK-MEL-2 melanoma, 91.5%; in the assay with EKVX NSCLC it was 75.9%; with SN12C renal it was 46.3%; with UO-31 renal, 35.6%. Besides, the growth in the assay on TK-10 renal is 59.1%; in the assay with ACHN renal, 31.6%; in the assay on CAKI-1 renal, 22.5%; with A498 renal it was 41.2%; with CCRF-CEM leukemia, 20.7%; in the assay on MOLT-4 leukemia it was 5.51% (active).

On to `CCOC(=O)c1c2c(n3cccc(Cl)c13)C(=O)c1ncccc1C2=O`, for which the growth with HT29 colon is 69.3%; in the assay on SNB-75 CNS, 78.2%; in the assay on SNB-19 CNS, 45.9%; in the assay with U251 CNS it was 36%; with PC-3 prostate it was 53%; in the assay on UACC-62 melanoma, 55.9%. Further, the growth in the assay on LOX IMVI melanoma is 27.3%; with SK-MEL-28 melanoma, 87.5%; with SK-MEL-2 melanoma, 103%; in the assay on EKVX NSCLC it was 75.7%; in the assay on SN12C renal, 16.6%; with UO-31 renal, 43.9%. Further, the growth with TK-10 renal was 75.6%; in the assay on ACHN renal it was 26.4%; with CAKI-1 renal, 25.8%; in the assay with A498 renal, 79.3%; in the assay with CCRF-CEM leukemia, 84.2%; in the assay on MOLT-4 leukemia it was 95.8%. Moreover, the growth in the assay on SR leukemia was 58.3%.

For the molecule `O=c1oc2ccc(F)cc2c(=O)n1-c1ccc(F)cc1F`, the growth was 97.1% with HT29 colon; 2.33% (active) with SNB-75 CNS; 38.1% in the assay on SNB-19 CNS; 13.6% in the assay on U251 CNS; 16.1% in the assay on PC-3 prostate; 3.17% (active) in the assay with UACC-62 melanoma. Moreover, the growth is 14.2% with LOX IMVI melanoma; 23% with SK-MEL-28 melanoma; -11.8% (active) in the assay on SK-MEL-2 melanoma; 93.5% in the assay on EKVX NSCLC; 24.9% in the assay with SN12C renal; 26% with UO-31 renal. Further, the growth is 10.4% with TK-10 renal; 36.3% in the assay on ACHN renal; 16.4% in the assay on CAKI-1 renal; 35.9% in the assay on CCRF-CEM leukemia; 22.3% in the assay on MOLT-4 leukemia.

As to `CCOC(=O)c1ccc(N=Cc2sc(=O)[nH]c2O)cc1`, the growth in the assay on HT29 colon was 104%; in the assay on SNB-75 CNS it was 84.9%; with SNB-19 CNS it was 91.9%; in the assay with U251 CNS it was 97.3%; in the assay on SK-MEL-5 melanoma it was 99.8%; in the assay on UACC-62 melanoma, 91.2%. Further, the growth is 93.6% with LOX IMVI melanoma; 105% in the assay on SK-MEL-28 melanoma; 94.5% with SK-MEL-2 melanoma; 93.4% in the assay with EKVX NSCLC; 95.3% with SN12C renal; 83.1% in the assay on UO-31 renal. Besides, the growth in the assay on TK-10 renal is 98.4%; with ACHN renal, 90.3%; in the assay on CAKI-1 renal it was 88.1%; in the assay on A498 renal, 110%; in the assay with CCRF-CEM leukemia it was 101%; with MOLT-4 leukemia, 99.9%. Besides, the growth in the assay with SR leukemia was 117%.

Regarding `Cn1nc(C(F)(F)F)c(-c2ccc(Cl)c(C(F)(F)F)c2)c1-c1ccc(OCc2ccc(Cl)cc2)cc1O`, the growth in the assay on HT29 colon is 20.4%; in the assay with SNB-75 CNS, 47.7%; in the assay on SNB-19 CNS it was 19.2%; in the assay with U251 CNS, 0.822% (active); in the assay with PC-3 prostate, 3.78% (active); in the assay with UACC-62 melanoma, 19.7%. Further, the growth was 5.24% (active) with LOX IMVI melanoma; 31.2% in the assay on SK-MEL-28 melanoma; 1.95% (active) with SK-MEL-2 melanoma; 12.8% in the assay with EKVX NSCLC; 6.24% (active) in the assay on SN12C renal; -6.34% (active) with UO-31 renal. Also, the growth in the assay on TK-10 renal is 0.361% (active); in the assay on ACHN renal, 5.21% (active); in the assay on CAKI-1 renal it was 19.8%; in the assay with A498 renal, 5.29% (active); in the assay on CCRF-CEM leukemia, 9.89% (active); with MOLT-4 leukemia, 12.3%. For the same molecule, the growth in the assay with SR leukemia was 25.1%.

`Cc1nc(Nc2ccccn2)sc1C(=O)/C=C/c1ccc(Cl)cc1`: the growth is 5.45% (active) with HT29 colon; 11.9% in the assay with SNB-75 CNS; 32.7% in the assay on SNB-19 CNS; 14.8% in the assay on U251 CNS; -32.4% (active) with SK-MEL-5 melanoma; 48.2% with UACC-62 melanoma. In addition, the growth is 15.8% with LOX IMVI melanoma; 61.8% in the assay on SK-MEL-28 melanoma; 31.6% with SK-MEL-2 melanoma; 27.8% in the assay with EKVX NSCLC; 32% in the assay on SN12C renal; 28.6% in the assay on UO-31 renal. Moreover, the growth with TK-10 renal is 61.5%; with ACHN renal it was 23.2%; in the assay on CAKI-1 renal, 27.9%; with A498 renal it was 6.49% (active); in the assay on CCRF-CEM leukemia it was 17.1%; in the assay with MOLT-4 leukemia it was 17.2%. Further, in the assay on SR leukemia, the growth was 15.6%.

Regarding `CN(C)/C=C1\SC(=Nc2ccc(Cl)cc2)NC1=O`, the growth in the assay on HT29 colon is 110%; in the assay with SNB-75 CNS, 96.4%; in the assay on SNB-19 CNS, 102%; in the assay with U251 CNS, 99.7%; with SK-MEL-5 melanoma it was 97%; in the assay with UACC-62 melanoma it was 95.2%. The growth is 101% in the assay with LOX IMVI melanoma; 101% in the assay with SK-MEL-28 melanoma; 104% in the assay with SK-MEL-2 melanoma; 92.1% in the assay on SN12C renal; 90.4% with UO-31 renal; 111% in the assay with TK-10 renal. For the same molecule, the growth in the assay on ACHN renal is 103%; in the assay on CAKI-1 renal, 96.1%; in the assay on A498 renal, 94.6%; in the assay on CCRF-CEM leukemia, 106%; in the assay with MOLT-4 leukemia, 101%; in the assay on SR leukemia, 123%.
